Compound activity: PubChem BioAssay, National Center for Advancing Translational Sciences (NCATS)
Shown are actives, neighbours in structure and some others; about 21% of the full set was active somewhere.
Giardia FBPA inh: Giardia lamblia aldolase inhibition. 290,000 compounds, 0.71% hits. A8B2U2. purified Giardia FBPA. AID 2451. Potency, µM (doses to about 59.6 µM), for inactives: at the highest dose activity, negative = inhibition, usual class: inhibitors; further: potency means the concentration at half of the fitted maximal effect; on the % scale 0 is the no-effect control and ±100 the full control effect; nearly all actives have a fitted effect of over 55% in size
Target sequence (A8B2U2 whole entry, looked up): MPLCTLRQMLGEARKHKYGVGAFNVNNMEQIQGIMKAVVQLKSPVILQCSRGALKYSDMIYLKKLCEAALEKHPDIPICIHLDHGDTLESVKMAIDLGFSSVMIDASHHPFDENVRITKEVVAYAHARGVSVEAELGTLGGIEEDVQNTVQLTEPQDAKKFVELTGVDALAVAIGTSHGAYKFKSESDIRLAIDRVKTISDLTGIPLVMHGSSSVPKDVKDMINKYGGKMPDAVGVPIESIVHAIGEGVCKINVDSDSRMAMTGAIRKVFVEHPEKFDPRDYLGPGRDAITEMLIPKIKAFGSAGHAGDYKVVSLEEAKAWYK
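Giardia FBPA (40 nM reagent) was preincubated 10 min at RT with compound (up to 57.5 uM final), then substrate plus GAPDH/TPI/NAD/arsenate coupling system with diaphorase/resazurin was added; resorufin fluorescence (525/598 nm) was read after 20 min.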
CHX counter: affects cycloheximide protein synthesis inhibition readout, counter-screen. cell reporter, cycloheximide protein synthesis inhibition counterscreen. max response, %. 300,000 compounds, 12% hits; in the data active means max response mostly above about 13%, no sharp cut-off; inactive means mostly below about 14%; further: read at 38.3 µM for the half of the compounds with a filed dose; 0% is about no effect
NS1 inh: influenza NS1 inhibition; Potency, µM (series often up to 46.1 µM), inactives show top-dose activity, positive = more growth; 270,000 compounds, 0.4% hits; calls by dose curve; further: potency means the concentration at half of the fitted maximal effect; actives are rising curves; nearly all actives have a fitted effect of over 50% in size
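Growth recovery, yeast-based: influenza A NS1 expressed in S. cerevisiae causes slow growth, and suppressors are detected by OD600. The parent strain without NS1 is used as positive control.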
Shiga toxin inh: Shiga toxin inhibition | Vero cells, Shiga toxin protein synthesis inhibition reporter | inhibition, % at 38.7 µM | 290,000 compounds, 9.2% hits; in the data active means inhibition mostly above about 28%, no sharp cut-off; inactive means mostly below about 43%; further: 0% is about no effect
Pf growth 96h: P. falciparum growth inhibition at 96 hour, primary screen for plastid delayed-death inhibitors. P. falciparum luciferase reporter growth, 96 h. Potency, µM (series often up to 28.7 µM), for inactives: top-dose activity change, negative = inhibition, most hits filed as inhibitors. 320,000 compounds, 6.9% hits; further: potency means the concentration at half of the fitted maximal effect; on the % scale 0 is the no-effect control and ±100 the full control effect
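Parasite growth measured via integrated firefly luciferase reporter in P. falciparum. Infected erythrocytes at 2% hematocrit, 0.05% parasitemia final were treated 96 hours at 37 C under 5% CO2, and luminescence was read.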
Pf growth 48h: P. falciparum growth inhibition at 48 hours (one generation); P. falciparum luciferase growth in erythrocytes, 48 h; Potency, µM (doses to about 28.7 µM), for the others: at the highest dose activity change, negative = inhibition, hits mostly inhibitors; 310,000 compounds, 5.9% hits; further: potency means the concentration at half of the fitted maximal effect; on the % scale 0 is the no-effect control and ±100 the full control effect
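Parasite viability was followed by luminescence of a genomically integrated firefly luciferase. Cultures held 0.1% parasitemia at 2% hematocrit (final), incubated under 5% CO2 at 37 C.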
Numbers without * were called inactive; i = inactive; ? = inconclusive; . = no result shown; [ ] = remark or other dose. Unless noted, the call rests on the fitted dose curve; in most records, active means well fitted curve in the direction sought with a large enough effect; inconclusive means small, poorly fitted or top-dose-only effect, or another doubt; inactive means no such curve, though single readings can be large; an effect the other way counts as inactive or inconclusive.

SMILES | Giardia FBPA inh | CHX counter | NS1 inh | Shiga toxin inh | Pf growth 96h | Pf growth 48h
COc1ccc(C(O)(CC(C)C)C(CN2CCOCC2)c2ccccc2)cc1 (configuration not stated) | -13% | -3 | -4% | -2 | ? | 12µM*
CCC1COC(Cn2cncn2)(c2ccc(Cl)cc2Cl)O1 (configuration not stated) | 4% | -7 | . | -3 | . | .
Cc1cc(-c2ccc(C)c(S(=O)(=O)N3CCN(c4ccccn4)CC3)c2)on1 | 1% | 12 | -14% | -10 | ? | ?
CCOc1ccc(C(=O)Nc2nnc(SCC(=O)NCC3CCCO3)s2)cc1 (configuration not stated) | -4% | 38* | 2% | 48 | 29% | -18%
CCC(=O)Nc1ccc(C(=O)NNC(=O)c2cc(OC)c(OC)c(OC)c2)cc1 | 3% | -1 | 4% | 2 | i | 23%
CCOC(=O)c1c(CSc2ccc(C)cc2)n(C)c2cc(Br)c(O)c(CN(C)C)c12 | -17% | 1 | 12% | -4 | 10% | 4.1µM*
COC(=O)C1CCN(C(=O)c2ccc3nc(-c4cccc(OC)c4)oc3c2)CC1 | . | 76* | -18% | 95* | -22% | 1%
O=C(Nc1cccc(-c2cn3cccnc3n2)c1)c1ccc2c(c1)OCO2 | -4% | 9 | -9% | 14 | 1.3µM* | -16%
N#C/C(=C\c1cccc([N+](=O)[O-])c1)c1ccccn1 | -10% | 28* | 4% | 55* | 23% | 3%
O=C(Nc1ccc(F)cc1)c1c(Cl)nc2ccccn12 | -5% | 31* | -4% | 73* | 37% | 169%
Clc1ccc(Nc2nc(-c3cccnc3)cs2)cc1 | 3% | 41* | -2% | 119* | 10% | .
CSc1ccccc1NC(=O)c1ccc(CN2CCOCC2)cc1 | 5% | 13* | . | 52* | -19% | -15%[5.75 µM]
O=C(Nc1nc(-c2cccnc2)cs1)c1ccccc1Cl | 1% | -2 | 1% | 18 | 5% | ?
COc1ccc(NC(=O)CSC2CCCCC2)cc1 | 0% | 61* | -7% | 153* | . | 133%
NC(=O)N/N=C\c1cc(Br)ccc1O | 15% | 2 | 4% | -8 | 17% | -15%
Cc1c(Cl)c([N+](=O)[O-])nn1CC(=O)N1CCN(C23CC4CC(CC(C4)C2)C3)CC1 | -9% | 0 | 0% | -10 | 2% | 12µM*
CCOc1cccc2cc(-c3csc(NC(=O)CCC(=O)NCCN4CCCCC4C)n3)c(=O)oc12 (configuration not stated) | -4% | 40* | . | 76 | ? | 401%
O=C(CSc1nc2ccccc2c(=O)n1CC1CCCCC1)N1CCOCC1 | -3% | -5 | -57% | -15 | 13µM* | 9.3µM*
CCOc1ccc(NC(=O)c2cccc(NC(C)=O)c2)cc1S(=O)(=O)N1CCCC1 | . | . | . | . | ? | 31%
N#CCCn1c(=O)c(-c2ccccc2)nc2cnc(OCc3ccccc3)nc21 | -7% | . | . | . | . | .
Cc1ccc(C(C(=O)NC2CCCC2)N(C(=O)CNC(=O)c2ccco2)c2ccccc2)o1 (configuration not stated) | -13% | -3 | -8% | -6 | ? | -17%
COc1ccc(/C=N\NC(=O)c2sccc2C)cc1Cn1nc(C)cc1C | . | 42* | -24% | 105* | ? | ?
O=C(C1CC(=O)N(c2ccc(F)cc2)C1)N1CCCCC1 (configuration not stated) | 11% | 7 | 13% | 0 | 1% | 6%
Cc1nc2nc(-c3cccs3)cn2nc1C | -17% | 31* | -14% | 54 | 169% | 186%
O=C(Nc1cccc(Cl)c1N1CCCC1)c1cc2ccccc2o1 | 0% | 28* | -40% | 29* | 1.3µM* | -2%
SMILES | Giardia FBPA inh | CHX counter | NS1 inh | Shiga toxin inh | Pf growth 96h | Pf growth 48h
O=C(O)CCN1CCc2ccccc2C1c1cccs1 (configuration not stated) | 3% | -3 | . | -3 | 6% | -14%
CC(/C=C/c1cccs1)=C\C(=O)O | 7% | 5 | -39% | 70 | . | ?
CC(CCc1ccccc1)NC(=O)CCCn1ncn2c(cc3occc32)c1=O (configuration not stated) | . | 2 | 1% | 5 | ? | ?
CCCCSc1nnc(-c2ccc(NC(C)=O)cc2)n1C | -1% | -6 | 4% | -9 | 7.4µM* | -26%
CCOC(=O)c1c(NC(C)=O)sc2c(OC)c(Br)ccc12 | 0% | -3 | -9% | -18 | . | 9%
Cc1ccc(OCC(=O)Nc2ccc(S(=O)(=O)N3CCOCC3)cc2)c(C)c1 | -9% | -3 | 10% | 15 | 20% | ?
O=C(CCNC(=O)c1ccccc1Cl)NNC(=O)c1ccccc1O | . | . | . | . | 2% | -2%
CCN1/C(=C/C(C)=O)Sc2ccc(OC)cc21 | -16% | 5 | -56% | -19 | ? | 8%
C/C=C/c1ccc(OC(C)[C@@H](O)c2ccc(O)c(OC)c2)c(OC)c1 (some centres not stated) | -7% | . | . | . | . | .
O=C(O)c1ccc(N/N=C/c2cccc(C(F)(F)F)c2)cc1 | 2% | 55* | -81% | 84* | -22% | 252%
CC(C)(C)c1csc(CS(=O)(=O)c2ccccn2)n1 | -3% | 24* | 4% | 88* | 3% | 0%
O=C(CSc1nnc(-c2ccccc2O)o1)N1CCc2ccccc2C1 | -5% | -2 | -1% | -7 | 22% | .
N#CCCN(Cc1cccnc1)C(=S)NC(=O)c1ccco1 | 10% | -7 | . | 11 | -13% | 65%
Nc1ccc(Br)c[n+]1Cc1cccc2cccnc12 | 6% | -4 | -11% | -12 | 10µM* | ?
Cc1cccc(N2CCN(C(=O)CN3C(=O)NC(C)(C)C3=O)CC2)c1C | 3% | 31* | 2% | 74* | 36% | 63%
CCC(C)NC(=O)c1ccccc1NC(=O)C1COc2ccccc2O1 (configuration not stated) | 2% | 1 | 6% | -3 | ? | 1.2µM*
CCN1CCN(C(=O)CN(CC)S(=O)(=O)c2ccc(F)cc2)CC1 | 2% | -2 | 7% | -18 | 3.3µM* | -7%
COc1ccccc1Nc1nc2c(s1)CCC2 | -7% | 36* | -7% | 68* | ? | ?
Cc1cnc(NC(=O)CC2OC(=O)c3ccccc32)s1 (configuration not stated) | . | . | . | . | 41% | 67%
